Consider 6 molecules from PubChem BioAssay (NCATS).

Structures are written as SMILES. Records with an inconclusive call do not appear. Activity calls are given as the source filed them. Calls come from the whole dose curve; as a rule, active = well fitted curve in the direction sought with a large enough effect; inconclusive = small, poorly fitted or top-dose-only effect, or another doubt; inactive = no such curve, though single readings can be large; an effect the other way counts as inactive or inconclusive.

Assay [1] is described as follows: HPAF-II Cancer Cell Toxicity qHTS against the NCATS CANVASS Library (AID 1347346). Note: series mostly up to about 38 µM; nearly all actives have a fitted effect of over 55% in size. In a few lines:
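HPAF-II cells were seeded at 1000 cells/well, allowed to settle for 4 h at 37 degrees C, then exposed to compounds in an 11-point series for 72 h. Viability was read by CellTiter-Glo luminescence.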
In general terms: qHTS replaces the single test concentration by a dilution series.

Assay [2] in a line: HPAF-II 24hr Apoptosis Induction qHTS against the NCATS CANVASS Library (AID 1347356). In a few lines: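 HPAF-II cells (500/well) in DMEM + 10% FBS were treated with an 11-point compound series for 24 hours at 37 degrees C. Caspase-3/7 activity was then read by Caspase-Glo DEVD luminescence after 15 min.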
The nature of assay [3]: HEK293 18hr Apoptosis Induction qHTS against the NCATS CANVASS Library (AID 1347357). In a few lines:
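HEK293 cells (500/well, DMEM + 10% FBS) treated with an 11-point series for 18 h at 37 degrees C. Caspase-3/7 activity read by Caspase-Glo luminescence after 15 min at room temperature.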

Assay [4] can be described thus: HPAF-II 12hr Apoptosis Induction qHTS against the NCATS CANVASS Library (AID 1347358). In a few lines: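 HPAF-II cells (500/well, DMEM + 10% FBS) were exposed to compounds for 12 hours at 37 degrees C. Caspase-3/7 activity was then read by Caspase-Glo 3/7 luminescence after 15 min at room temperature.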
Assay [5] in a line: HPAF-II 18hr Apoptosis Induction qHTS against the NCATS CANVASS Library (AID 1347360). In outline:
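HPAF-II cells at 500/well were exposed for 18 h at 37 C to an 11-point compound series. Caspase-3/7 activity was read by Caspase-Glo luminescence after 15 min at RT.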

Assay [6] can be described thus: HEK293 12hr Apoptosis Induction qHTS against the NCATS CANVASS Library (AID 1347361). In outline:
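HEK293 cells (500/well) were exposed to an 11-point qHTS concentration series for 12 hours at 37 degrees C. Caspase-3/7 activity was then read by DEVD-substrate luciferase luminescence after 15 min at room temperature.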

Assay [7] relates to NAD(P)H diaphorase (Clostridium kluyveri). The experiment in a line: Diaphorse counterscreen qHTS: Assay Interference Panel against the NCATS CANVASS Library (AID 1347362). In a few lines:
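Clostridium kluyveri diaphorase in PBS with 0.01% Tween-20 was preincubated 15 min at room temperature in the dark with compounds (11-point series). Resorufin fluorescence (ex 525/20, em 598/25) was read 5 min after adding resazurin/NADH.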
(In general: A counterscreen serves to expose hits that act by an unwanted route or on another target.)

The target of assay [8] is Luciferin 4-monooxygenase (Photinus pyralis) (UniProt P08659). Nature of the assay: Firefly luciferase counterscreen qHTS: Assay Interference Panel against the NCATS CANVASS Library (AID 1347363). Note: potency is the fitted concentration of half-maximal effect. In a few lines:
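Purified P. pyralis luciferase was added to compounds (11-point series) preincubated 15 min at room temperature with substrate containing 0.013 mM D-luciferin and 0.013 mM ATP; luminescence was read after 5 min.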

A short description of assay [9]: MCF7 Cancer Cell Toxicity qHTS against the NCATS CANVASS Library (AID 1347369). In a few lines: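 MCF7 cells (500/well) were exposed 72 h at 37 °C to compounds in an 11-point series. Viability was read as ATP content by CellTiterGlo luminescence.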
A short description of assay [10]: qHTS for ATAD5 Antagonist screened against the NCATS CANVASS Library (AID 1347370).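 Note: HEK293T cells carrying an ATAD5 luciferase reporter co-treated with 10 µM 5-fluorouridine; series mostly up to about 46 µM; nearly all actives have a fitted effect of over 65% in size.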 In a few lines:
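HEK293T cells with a stably integrated ATAD5-controlled luciferase reporter were exposed to compounds (11-pt) alongside 10 uM 5-fluorouridine as ATAD5 stabilizer for 16hr at 37C. Viability was read by CellTiter-Fluor fluorescence, then ATAD5 by luminescence.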

Assay [11] can be described thus: J3T Cancer Cell Toxicity qHTS against the NCATS CANVASS Library (AID 1347371). In a few lines:
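J3T dog glioma cells (500 cells/well) were exposed to compounds in an 11-point series for 72 hr at 37C, 5% CO2. Cytotoxicity was read as ATP content by CellTiterGlo luminescence.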

Assay [12] addresses Nuclear receptor subfamily 1 group I member 3 (Homo sapiens) (UniProt Q14994). Nature of the assay: qHTS for Constitutive Androstane Receptor (CAR) Antagonist screened against the NCATS CANVASS Library (AID 1347372).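 Note: cells stimulated with 50 nM CITCO agonist so inhibition reflects antagonism; series mostly up to about 46 µM.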 In a few lines:
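HepG2 cells stably carrying hCAR and a CYP2B6-2.2kb luciferase reporter were exposed to compounds plus 50 nM CITCO for 24hr at 37C. CAR activity was read by ONE-Glo luminescence, with viability measured first by CellTiter-Fluor.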

Assay [13] has the same target. The experiment in a line: qHTS for Constitutive Androstane Receptor (CAR) Agonist screened against the NCATS CANVASS Library (AID 1347373).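 Note: every well also contained 1.5 µM PK11195 alongside the test compound.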 Note: potency is the fitted concentration of half-maximal effect. In a few lines:
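HepG2 cells stably expressing hCAR and a CYP2B6-2.2kb luciferase reporter were treated for 24hr at 37C with compounds (11-point qHTS) in the presence of 1.5uM PK11195. Reporter activation was read by ONE-Glo luminescence.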

Assay [14] can be described thus: qHTS for Hypoxia signaling pathway (HIF-1) agonists against the NCATS CANVASS Library (AID 1347375). In a few lines: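 HRE-bla ME-180 cells (beta-lactamase reporter under hypoxia responsive element) in 0.5% dialyzed FBS medium, 5 h at 37C, then compound 17 h, 11-point qHTS series. CCF4-AM FRET substrate 2 h RT; 460/530 nm emission read.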
Assay [15] in a line: Cytotoxicity qHTS for assessment of Hepg2 cells membrane integrity screened against the NCATS CANVASS Library (AID 1347387). In outline:
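HepG2 cells (2000/well) attached overnight at 37C, then received compounds in an 11-point series at 0.59 nM - 46 uM final for 5 hr. LDH release was detected fluorometrically (ex 560/em 590 nm) with CytoTox-ONE reagent after 10 min at room temperature.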

Assay [16] in a line: qHTS for activators of dead-cell proteases activity screened against the NCATS CANVASS Library (AID 1347392).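 Note: luminescence from protease leaking out of membrane-damaged cells cleaving impermeant substrate; rising signal means more cytotoxicity.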 In outline:
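HepG2 cells (2000/well) attached 18 h at 37C, then exposed 5 h to compounds (11-point qHTS). Dead-cell protease activity read as luminescence from cell-impermeant AAF-aminoluciferin substrate after 15 min at room temperature.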

Assay [17] can be described thus: qHTS for Activators of p53 Stress Response Pathway screened against the NCATS CANVASS Library (AID 1347388). In a few lines: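 p53RE-bla HCT-116 cells (4000/well) were plated 5 h at 37C, exposed to compounds for 16 h at 37C over an 11-point concentration series, then loaded with CCF4 for 2 h at room temperature; 460/530 nm emission ratio read.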
The nature of assay [18]: Viability qHTS for inhibitors of the SERCaMP assay screened against the NCATS CANVASS Library (AID 1347400). Note: series mostly up to about 92 µM; nearly all actives have a fitted effect of over 70% in size. In a few lines: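 SH-SY5Y-GLuc SERCaMP MJH297-derived cells (1000 cells/well) were pre-incubated 4 h at 37C, then exposed to compounds for 48 h. Viability was read as CellTiter-Glo luminescence; bortezomib served as positive control.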
Assay [19] in a line: 10-beta competent E. coli microbial cell viability qHTS against the NCATS CANVASS Library (AID 1347376). Note: series mostly up to about 46 µM. In a few lines:
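10-beta competent E. coli (0.9 OD culture diluted to 0.2 OD) exposed to compounds in an 11-point qHTS series, incubated overnight at 37C, 5% CO2. Viability read as ATP by BacTiter-Glo luminescence after 20 min at room temperature.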

Nuclear receptor subfamily 1 group I member 3 (Homo sapiens), sequence (Q14994 whole entry, looked up): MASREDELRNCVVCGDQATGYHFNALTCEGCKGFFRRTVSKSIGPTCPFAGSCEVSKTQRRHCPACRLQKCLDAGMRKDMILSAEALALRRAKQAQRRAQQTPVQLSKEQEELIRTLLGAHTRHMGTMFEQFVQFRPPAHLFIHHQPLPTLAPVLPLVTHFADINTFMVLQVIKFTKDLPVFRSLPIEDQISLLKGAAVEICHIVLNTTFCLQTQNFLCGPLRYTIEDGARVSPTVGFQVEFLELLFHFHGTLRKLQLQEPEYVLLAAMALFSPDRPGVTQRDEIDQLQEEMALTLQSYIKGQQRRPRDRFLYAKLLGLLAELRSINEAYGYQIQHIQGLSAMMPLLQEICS
Luciferin 4-monooxygenase (Photinus pyralis), sequence (P08659 whole entry, looked up): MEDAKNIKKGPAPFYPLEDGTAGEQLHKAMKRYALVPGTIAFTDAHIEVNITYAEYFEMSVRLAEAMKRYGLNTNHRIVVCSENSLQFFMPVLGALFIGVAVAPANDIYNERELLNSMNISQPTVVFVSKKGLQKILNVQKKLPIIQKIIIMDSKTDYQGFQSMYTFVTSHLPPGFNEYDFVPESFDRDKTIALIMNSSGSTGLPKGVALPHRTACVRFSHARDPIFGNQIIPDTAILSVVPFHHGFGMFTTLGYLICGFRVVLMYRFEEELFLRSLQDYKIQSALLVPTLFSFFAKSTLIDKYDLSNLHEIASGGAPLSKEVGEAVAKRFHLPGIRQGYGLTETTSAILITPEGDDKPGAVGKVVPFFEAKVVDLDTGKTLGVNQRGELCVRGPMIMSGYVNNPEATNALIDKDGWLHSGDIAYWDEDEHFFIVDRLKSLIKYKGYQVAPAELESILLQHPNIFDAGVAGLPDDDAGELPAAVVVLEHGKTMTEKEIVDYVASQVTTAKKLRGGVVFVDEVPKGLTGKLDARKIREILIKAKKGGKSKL

`O=C1CC(c2ccc(O)cc2)Oc2ccccc21` (centres undefined): the Potency result in assay [1], in assay [3], in [4], in [5], in assay [7] and in assay [9] was “inactive” throughout. For the same molecule, the Potency entry in assay [10], in assay [11], in assay [12] and in assay [16] was “inactive” in each case. Further, the molecule was called inactive in [2], in assay [6], in assay [14] and in assay [15]. In addition, the Potency in assay [8] was 5.44 µM (active); in [13], 23.4 µM (active).

`C[C@@]12CCC[C@@](C)(C(=O)O)[C@H]1C[C@@H](O)[C@@]13C[C@@H](CC[C@@H]21)[C@](C)(O)C3`: the Potency entry in assay [1], in [3], in assay [4], in assay [5], in assay [7] and in assay [8] was “inactive” in each case. The Potency entry in assay [9], in [10], in [11], in [12], in assay [13] and in [17] was “inactive” throughout. Moreover, the Potency result in assay [16] and in assay [18] was “inactive” in each case. Further, the call in [2], in [6], in assay [14] and in assay [15] was inactive.

Consider `[C-]#[N+][C@@]12C(=O)[C@@H]3[C@@H](O[C@@]4(C(=O)N(C)c5cccc1c54)C3(C)C)C(=O)[C@@]2(C)C=C`, for which the Potency result in [1], in assay [3], in assay [4], in assay [5], in [7] and in assay [8] was “inactive” in each case. In addition, the Potency result in assay [9], in assay [10], in [11], in assay [12], in [13] and in [17] was “inactive” throughout. Further, the Potency result in assay [16] and in [18] was “inactive” throughout. Also, the molecule was classed as inactive in assay [2], in assay [6], in [14], in assay [19] and in [15].

Take `C=C1CCC2C(C)(C(=O)O)CCC(CC/C(C)=C/C(=O)NC(CCC(N)=O)C(=O)O)[C@@]2(C)C1` (some centres undefined): the Potency result in assay [1], in assay [3], in assay [4], in assay [5], in [7] and in [8] was “inactive” in each case. For the same molecule, the Potency entry in [9], in assay [10], in [11], in [12], in assay [13] and in assay [17] was “inactive” throughout. In addition, the Potency entry in assay [16] and in [18] was “inactive” each time. In addition, the outcome in assay [2], in assay [6], in assay [14], in [19] and in [15] was inactive.

Take `C=C[C@]1(C)CC[C@@H]([C@H](C)C(=O)CC=C(C)C)O1`: the Potency result in [1], in assay [3], in [4], in [5], in assay [7] and in [8] was “inactive” in each case. For the same molecule, the Potency entry in assay [9], in [10], in [11], in assay [12], in assay [13] and in [17] was “inactive” each time. Further, the Potency result in assay [16] and in assay [18] was “inactive” throughout. For the same molecule, the molecule was classed as inactive in assay [2], in assay [6], in assay [14], in assay [19] and in assay [15].

`CCC(C)=C1OC(=O)[C@H](C)[C@H](O)[C@H](Cc2cccnc2)NC(=O)C(NC(=O)c2ncccc2O)C(C)OC1=O` (some centres undefined): the Potency entry in [1], in assay [3], in assay [4], in assay [5], in assay [8] and in [9] was “inactive” in each case. Further, the Potency entry in [10], in [11], in assay [12], in assay [13], in [17] and in assay [16] was “inactive” throughout. For the same molecule, the Potency entry in assay [18] was “inactive”. The molecule was called inactive in [2], in [6], in assay [14], in assay [19] and in assay [15].
